In article PMC7862700, “An all-to-all approach to the identification of sequence-specific readers for epigenetic DNA modifications on cytosine” one finds binding signal data, which are given here for 1 sequence.

Test in all cases: DAPPL (digital affinity profiling via proximity ligation, sequencing); 10 mM Tris-HCl pH 7.5, 50 mM NaCl, 1 mM DTT, 4% glycerol, room temperature, 30 min; GST-TFs on glutathione beads, 16-mer random dsDNA library, 0.1% formaldehyde crosslink after washing; high values mean tight binding
Test [1] deals with T1, FEV (Homo sapiens, UniProt Q99581 1-238).
T1 sequence: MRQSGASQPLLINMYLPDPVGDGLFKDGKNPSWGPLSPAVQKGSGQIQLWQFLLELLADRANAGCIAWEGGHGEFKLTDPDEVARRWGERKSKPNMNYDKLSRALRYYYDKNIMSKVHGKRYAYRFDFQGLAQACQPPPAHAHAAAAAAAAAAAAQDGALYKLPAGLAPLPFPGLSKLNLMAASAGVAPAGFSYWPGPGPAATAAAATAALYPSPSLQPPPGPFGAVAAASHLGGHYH
To be noted: protein: recombinant; tags: N-terminal GST; dsDNA, one strand shown. In a few lines: (§1)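 In yeast, human transcription factors were expressed with a GST fusion, then pulled down on glutathione beads and given DNA barcodes. Pooled with a tag-only sample, they were exposed to 200 nmole of a 16-mer random double-stranded DNA library (Tris/NaCl/DTT/glycerol buffer, room temperature, 30 min), washed, crosslinked with 0.1% formaldehyde, proximity-ligated using BsaI/T4 ligase for 1 h at 37 °C, PCR-amplified and read on an Illumina NextSeq500. Each hexamer's frequency of reads for a factor, divided by the matching frequency for the tag-only sample, gives the binding signal.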

The target in test [2] is ETV5 (Homo sapiens, UniProt P41161 1-510). Particulars: protein: recombinant; tags: N-terminal GST; dsDNA, one strand shown. Summed up:
as §1

The target of test [3] is HSF1 (Homo sapiens, UniProt Q00613 1-529). To be noted: protein: recombinant; tags: N-terminal GST; chain copies: 3; dsDNA, one strand shown. In a few lines: as §1
Sequence of HSF1 (Q00613 whole entry): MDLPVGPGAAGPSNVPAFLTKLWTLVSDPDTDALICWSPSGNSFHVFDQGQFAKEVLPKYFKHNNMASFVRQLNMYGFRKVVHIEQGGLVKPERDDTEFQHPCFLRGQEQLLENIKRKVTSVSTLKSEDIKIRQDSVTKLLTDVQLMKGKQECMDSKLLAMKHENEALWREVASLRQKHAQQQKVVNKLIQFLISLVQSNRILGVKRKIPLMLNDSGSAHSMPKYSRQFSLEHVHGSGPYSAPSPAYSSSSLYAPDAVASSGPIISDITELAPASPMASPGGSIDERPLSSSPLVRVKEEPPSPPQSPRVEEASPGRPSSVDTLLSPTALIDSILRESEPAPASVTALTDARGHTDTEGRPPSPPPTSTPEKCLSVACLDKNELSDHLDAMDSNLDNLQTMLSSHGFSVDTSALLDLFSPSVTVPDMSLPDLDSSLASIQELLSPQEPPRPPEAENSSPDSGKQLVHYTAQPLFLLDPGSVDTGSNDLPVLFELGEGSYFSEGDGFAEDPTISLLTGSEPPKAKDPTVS
For test [4], the target named is T2, SPIC (Homo sapiens, UniProt Q8N5J4 1-248).
T2 sequence: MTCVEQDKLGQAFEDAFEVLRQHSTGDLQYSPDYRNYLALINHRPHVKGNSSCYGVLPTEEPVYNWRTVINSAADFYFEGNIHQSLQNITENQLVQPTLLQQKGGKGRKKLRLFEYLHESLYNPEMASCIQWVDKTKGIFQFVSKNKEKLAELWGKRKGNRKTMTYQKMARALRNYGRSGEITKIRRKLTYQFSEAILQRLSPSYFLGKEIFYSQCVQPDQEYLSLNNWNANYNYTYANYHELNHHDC
Particulars: protein: recombinant; tags: N-terminal GST; dsDNA, one strand shown. Summed up: as §1

For test [5], the target named is ELF4 (Homo sapiens, UniProt Q99607 1-663). To be noted: protein: recombinant; tags: N-terminal GST; dsDNA, one strand shown. Summed up: as §1
Sequence of ELF4 (Q99607 whole entry): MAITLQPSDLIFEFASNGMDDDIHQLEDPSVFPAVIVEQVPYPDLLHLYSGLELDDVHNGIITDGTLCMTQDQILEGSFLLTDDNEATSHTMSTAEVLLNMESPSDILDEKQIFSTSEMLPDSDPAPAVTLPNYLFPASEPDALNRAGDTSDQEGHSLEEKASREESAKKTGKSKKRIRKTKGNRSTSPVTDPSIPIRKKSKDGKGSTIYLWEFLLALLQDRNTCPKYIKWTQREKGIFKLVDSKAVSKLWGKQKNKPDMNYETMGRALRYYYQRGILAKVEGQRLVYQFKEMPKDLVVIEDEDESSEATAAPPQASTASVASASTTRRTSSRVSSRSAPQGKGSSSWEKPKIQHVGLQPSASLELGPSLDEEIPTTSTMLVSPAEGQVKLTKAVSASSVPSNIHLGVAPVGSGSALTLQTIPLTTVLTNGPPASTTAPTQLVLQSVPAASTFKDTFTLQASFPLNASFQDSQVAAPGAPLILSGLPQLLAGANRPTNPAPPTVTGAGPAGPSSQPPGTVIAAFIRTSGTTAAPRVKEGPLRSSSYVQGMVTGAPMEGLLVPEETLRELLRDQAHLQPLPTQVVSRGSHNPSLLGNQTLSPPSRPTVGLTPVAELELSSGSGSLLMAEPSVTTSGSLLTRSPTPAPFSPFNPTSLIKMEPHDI
Test [6] addresses T3, ELK4 (Homo sapiens, UniProt P28324-2 1-405).
T3 sequence: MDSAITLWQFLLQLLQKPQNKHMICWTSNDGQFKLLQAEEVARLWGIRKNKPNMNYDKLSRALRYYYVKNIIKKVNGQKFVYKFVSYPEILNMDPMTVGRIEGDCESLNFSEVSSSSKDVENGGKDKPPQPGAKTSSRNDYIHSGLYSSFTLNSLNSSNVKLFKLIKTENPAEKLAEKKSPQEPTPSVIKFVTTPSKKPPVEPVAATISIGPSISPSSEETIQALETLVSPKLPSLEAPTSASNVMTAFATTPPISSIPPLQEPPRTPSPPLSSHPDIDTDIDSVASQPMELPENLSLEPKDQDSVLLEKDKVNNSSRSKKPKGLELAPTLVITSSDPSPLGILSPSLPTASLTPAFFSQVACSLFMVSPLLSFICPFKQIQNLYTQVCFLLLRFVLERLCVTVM
To be noted: protein: recombinant; tags: N-terminal GST; dsDNA, one strand shown. In a few lines:
as §1

Test [7] concerns the target T4, ETV2 (Homo sapiens, UniProt O00321 1-342).
T4 sequence: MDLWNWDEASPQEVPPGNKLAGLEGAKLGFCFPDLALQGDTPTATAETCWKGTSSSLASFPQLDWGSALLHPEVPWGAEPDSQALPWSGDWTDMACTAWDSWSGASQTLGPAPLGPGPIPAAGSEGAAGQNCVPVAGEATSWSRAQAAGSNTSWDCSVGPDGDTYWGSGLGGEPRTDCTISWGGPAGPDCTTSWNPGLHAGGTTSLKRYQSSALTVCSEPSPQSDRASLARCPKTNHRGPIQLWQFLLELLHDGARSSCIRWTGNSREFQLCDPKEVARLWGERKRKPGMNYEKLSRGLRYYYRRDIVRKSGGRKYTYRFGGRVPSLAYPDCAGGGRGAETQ
Particulars: protein: recombinant; tags: N-terminal GST; dsDNA, one strand shown. Summed up: as §1

Test [8] has as its target T5, ELF3 (Homo sapiens, UniProt P78545 1-371).
T5 sequence: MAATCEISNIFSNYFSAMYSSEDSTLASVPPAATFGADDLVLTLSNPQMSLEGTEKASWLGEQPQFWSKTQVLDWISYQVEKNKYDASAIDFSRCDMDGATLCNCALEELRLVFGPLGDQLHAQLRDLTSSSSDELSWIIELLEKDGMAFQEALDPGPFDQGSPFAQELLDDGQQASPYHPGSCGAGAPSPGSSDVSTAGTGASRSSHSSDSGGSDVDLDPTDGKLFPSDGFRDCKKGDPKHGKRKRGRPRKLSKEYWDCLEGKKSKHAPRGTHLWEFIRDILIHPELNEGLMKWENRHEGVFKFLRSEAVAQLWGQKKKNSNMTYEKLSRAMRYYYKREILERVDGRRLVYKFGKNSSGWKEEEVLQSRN
Particulars: protein: recombinant; tags: N-terminal GST; dsDNA, one strand shown. Summed up:
as §1

Test [9] concerns the target CRX (Homo sapiens, UniProt O43186 1-299). Particulars: protein: recombinant; tags: N-terminal GST; dsDNA, one strand shown. Summed up: as §1
The target in test [10] is ETV1 (Homo sapiens, UniProt P50549 1-477). Particulars: protein: recombinant; tags: N-terminal GST; dsDNA, one strand shown. In a few lines: as §1
Sequence of ETV1 (P50549 whole entry): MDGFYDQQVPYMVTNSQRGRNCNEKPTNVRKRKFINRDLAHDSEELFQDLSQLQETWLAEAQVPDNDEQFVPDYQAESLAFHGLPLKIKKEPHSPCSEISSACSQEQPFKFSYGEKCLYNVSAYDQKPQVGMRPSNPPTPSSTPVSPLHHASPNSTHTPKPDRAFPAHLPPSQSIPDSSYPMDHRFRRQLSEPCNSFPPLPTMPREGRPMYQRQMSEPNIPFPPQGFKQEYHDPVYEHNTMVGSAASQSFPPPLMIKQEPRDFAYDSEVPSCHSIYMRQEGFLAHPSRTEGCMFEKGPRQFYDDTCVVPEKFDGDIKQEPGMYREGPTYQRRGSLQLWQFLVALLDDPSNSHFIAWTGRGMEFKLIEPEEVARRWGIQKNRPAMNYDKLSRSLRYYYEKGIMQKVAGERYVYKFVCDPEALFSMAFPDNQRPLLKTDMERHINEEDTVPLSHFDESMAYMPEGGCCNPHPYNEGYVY
Test [11] addresses T6, ERF (Homo sapiens, UniProt P50548 1-548).
T6 sequence: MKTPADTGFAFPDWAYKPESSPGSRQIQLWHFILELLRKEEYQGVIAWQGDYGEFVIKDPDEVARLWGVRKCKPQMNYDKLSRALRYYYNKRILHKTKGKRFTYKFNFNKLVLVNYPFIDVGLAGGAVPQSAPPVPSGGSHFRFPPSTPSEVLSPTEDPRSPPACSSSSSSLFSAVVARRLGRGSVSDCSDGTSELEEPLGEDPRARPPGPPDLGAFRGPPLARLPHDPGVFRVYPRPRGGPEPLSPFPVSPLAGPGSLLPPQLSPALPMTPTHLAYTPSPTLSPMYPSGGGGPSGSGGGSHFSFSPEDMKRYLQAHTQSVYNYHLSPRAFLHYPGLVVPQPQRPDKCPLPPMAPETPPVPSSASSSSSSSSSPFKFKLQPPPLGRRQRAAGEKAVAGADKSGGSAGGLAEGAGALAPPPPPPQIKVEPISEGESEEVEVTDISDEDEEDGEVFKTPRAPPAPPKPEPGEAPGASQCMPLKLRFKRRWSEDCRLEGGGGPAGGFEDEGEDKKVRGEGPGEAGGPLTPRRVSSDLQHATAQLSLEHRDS
Particulars: protein: recombinant; tags: N-terminal GST; dsDNA, one strand shown. Summed up:
as §1

Test [12] concerns the target T7, ETV3L (Homo sapiens, UniProt Q6ZN32 1-361).
T7 sequence: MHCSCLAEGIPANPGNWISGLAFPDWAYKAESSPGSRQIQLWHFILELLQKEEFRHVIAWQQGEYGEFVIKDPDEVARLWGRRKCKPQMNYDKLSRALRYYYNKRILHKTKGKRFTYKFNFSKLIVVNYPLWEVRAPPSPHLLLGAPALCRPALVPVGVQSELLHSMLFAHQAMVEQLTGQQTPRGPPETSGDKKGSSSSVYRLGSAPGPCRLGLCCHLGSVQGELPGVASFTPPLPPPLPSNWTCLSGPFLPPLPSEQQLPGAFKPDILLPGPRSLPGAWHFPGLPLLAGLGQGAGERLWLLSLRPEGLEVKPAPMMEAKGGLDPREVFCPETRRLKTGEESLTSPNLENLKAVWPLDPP
Particulars: protein: recombinant; tags: N-terminal GST; dsDNA, one strand shown. In a few lines:
as §1

In test [13] the target is T8, ETS2 (Homo sapiens, UniProt P15036 1-469).
T8 sequence: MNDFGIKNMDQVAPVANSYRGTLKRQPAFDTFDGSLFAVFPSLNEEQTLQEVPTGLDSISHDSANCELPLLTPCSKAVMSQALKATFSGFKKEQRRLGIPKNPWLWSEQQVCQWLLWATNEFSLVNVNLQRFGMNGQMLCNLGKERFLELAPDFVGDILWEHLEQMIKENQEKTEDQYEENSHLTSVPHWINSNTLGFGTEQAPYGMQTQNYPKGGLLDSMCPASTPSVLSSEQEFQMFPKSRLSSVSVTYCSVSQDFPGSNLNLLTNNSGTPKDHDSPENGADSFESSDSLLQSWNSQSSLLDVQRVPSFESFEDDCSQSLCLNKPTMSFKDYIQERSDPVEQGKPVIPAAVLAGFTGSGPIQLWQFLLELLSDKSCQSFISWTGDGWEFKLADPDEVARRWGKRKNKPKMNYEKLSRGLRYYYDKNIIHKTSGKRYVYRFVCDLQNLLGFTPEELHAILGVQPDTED
Particulars: protein: recombinant; tags: N-terminal GST; dsDNA, one strand shown. Summed up: as §1

Test [14] addresses T9, SPDEF (Homo sapiens, UniProt O95238 1-335).
T9 sequence: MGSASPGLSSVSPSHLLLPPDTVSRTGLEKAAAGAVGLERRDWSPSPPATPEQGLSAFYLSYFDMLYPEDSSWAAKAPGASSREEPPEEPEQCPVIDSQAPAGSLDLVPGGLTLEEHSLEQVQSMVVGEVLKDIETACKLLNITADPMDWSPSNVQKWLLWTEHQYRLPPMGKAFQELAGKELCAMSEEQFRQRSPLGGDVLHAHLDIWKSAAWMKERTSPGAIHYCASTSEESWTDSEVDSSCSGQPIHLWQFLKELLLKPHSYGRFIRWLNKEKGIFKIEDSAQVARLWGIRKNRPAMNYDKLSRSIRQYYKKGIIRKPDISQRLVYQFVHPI
To be noted: protein: recombinant; tags: N-terminal GST; dsDNA, one strand shown. In a few lines: as §1

Test [15] addresses T10, ETV7 (Homo sapiens, UniProt Q9Y603 1-341).
T10 sequence: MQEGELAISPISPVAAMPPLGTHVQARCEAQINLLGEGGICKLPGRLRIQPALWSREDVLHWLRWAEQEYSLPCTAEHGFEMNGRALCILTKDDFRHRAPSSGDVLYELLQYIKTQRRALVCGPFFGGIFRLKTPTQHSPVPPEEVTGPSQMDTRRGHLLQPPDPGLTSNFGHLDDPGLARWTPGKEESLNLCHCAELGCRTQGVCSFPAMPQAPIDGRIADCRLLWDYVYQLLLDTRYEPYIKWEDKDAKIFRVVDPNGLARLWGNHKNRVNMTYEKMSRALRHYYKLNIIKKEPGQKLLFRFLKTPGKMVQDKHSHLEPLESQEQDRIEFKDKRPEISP
Particulars: protein: recombinant; tags: N-terminal GST; dsDNA, one strand shown. In a few lines: as §1

The target of test [16] is T11, ELF5 (Homo sapiens, UniProt Q9UKW6-2 1-255).
T11 sequence: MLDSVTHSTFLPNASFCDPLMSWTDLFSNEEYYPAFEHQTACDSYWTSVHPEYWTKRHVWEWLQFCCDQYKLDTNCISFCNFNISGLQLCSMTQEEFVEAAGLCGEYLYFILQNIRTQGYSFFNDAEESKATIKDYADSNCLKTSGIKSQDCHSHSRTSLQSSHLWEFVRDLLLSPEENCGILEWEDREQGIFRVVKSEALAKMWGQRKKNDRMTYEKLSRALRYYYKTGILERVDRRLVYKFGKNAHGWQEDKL
Particulars: protein: recombinant; tags: N-terminal GST; dsDNA, one strand shown. In a few lines:
as §1

Test [17] has as its target T12, ETV3 (Homo sapiens, UniProt P41162-2 1-143).
T12 sequence: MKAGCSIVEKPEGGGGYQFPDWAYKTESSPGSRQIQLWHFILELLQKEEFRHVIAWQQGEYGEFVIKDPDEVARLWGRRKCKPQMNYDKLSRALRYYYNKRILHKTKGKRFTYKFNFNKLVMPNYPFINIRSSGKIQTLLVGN
To be noted: protein: recombinant; tags: N-terminal GST; dsDNA, one strand shown. Summed up:
as §1

Test [18] addresses ETV6 (Homo sapiens, UniProt P41212 1-452). To be noted: protein: recombinant; tags: N-terminal GST; dsDNA, one strand shown. In a few lines:
as §1

Sequence of ETV6 (P41212 whole entry): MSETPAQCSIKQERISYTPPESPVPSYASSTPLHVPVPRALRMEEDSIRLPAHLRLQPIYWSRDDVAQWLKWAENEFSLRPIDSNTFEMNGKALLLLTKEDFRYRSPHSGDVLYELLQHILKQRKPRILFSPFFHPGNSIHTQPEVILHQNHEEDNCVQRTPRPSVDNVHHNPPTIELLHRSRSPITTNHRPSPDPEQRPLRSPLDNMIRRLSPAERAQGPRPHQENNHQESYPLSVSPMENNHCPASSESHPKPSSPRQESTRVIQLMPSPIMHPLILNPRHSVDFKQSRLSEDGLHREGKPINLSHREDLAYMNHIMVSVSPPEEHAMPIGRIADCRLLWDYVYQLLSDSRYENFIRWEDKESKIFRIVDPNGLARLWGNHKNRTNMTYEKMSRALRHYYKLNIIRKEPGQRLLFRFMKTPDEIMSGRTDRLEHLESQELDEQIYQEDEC
Sequence of ETV5 (P41161 whole entry): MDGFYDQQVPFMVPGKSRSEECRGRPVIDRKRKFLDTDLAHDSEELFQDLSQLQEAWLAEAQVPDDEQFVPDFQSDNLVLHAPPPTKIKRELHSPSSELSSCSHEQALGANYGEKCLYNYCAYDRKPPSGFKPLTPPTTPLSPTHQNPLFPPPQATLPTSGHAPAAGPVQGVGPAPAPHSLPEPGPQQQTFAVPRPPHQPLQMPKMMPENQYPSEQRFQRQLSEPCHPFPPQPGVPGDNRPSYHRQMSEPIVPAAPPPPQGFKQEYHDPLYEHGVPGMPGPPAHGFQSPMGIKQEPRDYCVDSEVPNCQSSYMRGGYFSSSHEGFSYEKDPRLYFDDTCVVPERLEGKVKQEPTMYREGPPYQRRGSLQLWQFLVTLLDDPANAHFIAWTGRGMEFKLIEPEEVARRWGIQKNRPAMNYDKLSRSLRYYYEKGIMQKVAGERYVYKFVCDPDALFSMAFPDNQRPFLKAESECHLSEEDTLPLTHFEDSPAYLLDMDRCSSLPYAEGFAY
Sequence of CRX (O43186 whole entry): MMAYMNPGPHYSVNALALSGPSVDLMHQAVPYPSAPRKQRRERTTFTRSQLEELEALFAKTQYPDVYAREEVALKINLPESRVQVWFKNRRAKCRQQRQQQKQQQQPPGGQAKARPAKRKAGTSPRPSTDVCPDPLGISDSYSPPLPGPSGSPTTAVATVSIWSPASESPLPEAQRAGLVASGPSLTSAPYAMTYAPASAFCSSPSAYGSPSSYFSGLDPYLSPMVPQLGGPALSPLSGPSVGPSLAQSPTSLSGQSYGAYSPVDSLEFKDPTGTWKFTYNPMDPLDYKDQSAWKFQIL

Take CTGTTT: the binding signal was 1.41 fold enrichment (6-mer frequency, TF over GST control) in [1]; 1.42 fold enrichment (6-mer frequency, TF over GST control) in test [2]; 1.13 fold enrichment (6-mer frequency, TF over GST control) in [3]; 1.31 fold enrichment (6-mer frequency, TF over GST control) in [4]; 1.38 fold enrichment (6-mer frequency, TF over GST control) in [5]; 1.29 fold enrichment (6-mer frequency, TF over GST control) in [6]. Also, the binding signal was 1.4 fold enrichment (6-mer frequency, TF over GST control) in test [7]; 1.14 fold enrichment (6-mer frequency, TF over GST control) in test [8]; 1.08 fold enrichment (6-mer frequency, TF over GST control) in [9]; 1.5 fold enrichment (6-mer frequency, TF over GST control) in test [10]; 1.37 fold enrichment (6-mer frequency, TF over GST control) in test [11]; 1.49 fold enrichment (6-mer frequency, TF over GST control) in test [12]. For the same sequence, the binding signal in test [13] is 1.45 fold enrichment (6-mer frequency, TF over GST control); in test [14], 1.42 fold enrichment (6-mer frequency, TF over GST control); in test [15], 1.38 fold enrichment (6-mer frequency, TF over GST control); in test [16] it was 1.62 fold enrichment (6-mer frequency, TF over GST control); in test [17] it was 1.36 fold enrichment (6-mer frequency, TF over GST control); in [18] it was 1.49 fold enrichment (6-mer frequency, TF over GST control).
